How the values were obtained:
Conditions in all cases: concentration: 1 μM, replicates: in singlicate; n = 1
[1] = test system: T1, RSK1(Kin.Dom.1-N-terminal)
T1 construct: gene RPS6KA1

[2] = test system: T2, RSK1(Kin.Dom.2-C-terminal)
T2 construct: gene RPS6KA1

[3] = test system: T3, RSK2(Kin.Dom.1-N-terminal)
T3 construct: gene RPS6KA3

[4] = test system: T4, RSK2(Kin.Dom.2-C-terminal)
T4 construct: gene RPS6KA3

[5] = test system: T5, RSK3(Kin.Dom.1-N-terminal)
T5 construct: gene RPS6KA2

[6] = test system: T6, RSK3(Kin.Dom.2-C-terminal)
T6 construct: gene RPS6KA2

[7] = test system: T7, RSK4(Kin.Dom.1-N-terminal)
T7 construct: gene RPS6KA6

[8] = test system: T8, RSK4(Kin.Dom.2-C-terminal)
T8 construct: gene RPS6KA6

S6K1 = test system: S6K1
SBK1 = test system: SBK1
SGK2 = test system: SGK2
SGK3 = test system: SGK3
SGK = test system: SGK
SIK2 = test system: SIK2
SIK = test system: SIK
SLK = test system: SLK
SNARK = test system: T9, SNARK
T9 construct: gene NUAK2

SNRK = test system: SNRK
SRC = test system: SRC
SRMS = test system: SRMS
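Note: KINOMEscan kinase panel screen.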

Structure (SMILES) | %Inh [1] | %Inh [2] | %Inh [3] | %Inh [4] | %Inh [5] | %Inh [6] | %Inh [7] | %Inh [8] | %Inh (S6K1) | %Inh (SBK1) | %Inh (SGK2) | %Inh (SGK3) | %Inh (SGK) | %Inh (SIK2) | %Inh (SIK) | %Inh (SLK) | %Inh (SNARK) | %Inh (SNRK) | %Inh (SRC) | %Inh (SRMS)
Cc1cccc(-c2cc(-c3c[nH]nc3-c3ccccn3)ccn2)c1 [GW679395] | 9% | 0% | 0% | 7% | 6% | 12% | 0% | 49% | 0% | 5% | 6% | 0% | 0% | 0% | 0% | 0% | 0% | 0% | 53% | 0%
Nc1nc(N)c2nc(-c3ccccc3)[nH]c2n1 [SKF-12778] | 0% | 0% | 9% | 9% | 18% | 0% | 15% | 1% | 8% | 10% | 18% | 7% | 15% | 22% | 17% | 21% | 19% | 0% | 19% | 0%
Cc1ccccc1COc1cc(-n2cnc3cc(Cl)ccc32)sc1C(N)=O [GW813349] | 16% | 0% | 2% | 49% | 5% | 0% | 0% | 42% | 8% | 0% | 6% | 1% | 0% | 0% | 4% | 73% | 4% | 3% | 0% | 0%
O=C(Nc1n[nH]c2nc(-c3ccccc3)c(Br)cc12)C1CC1 [SB-708998] | 0% | 0% | 7% | 29% | 0% | 0% | 18% | 2% | 0% | 17% | 0% | 0% | 5% | 0% | 5% | 20% | 4% | 18% | 4% | 0%
Nc1nc(-c2ccccc2F)c(-c2ccnc3ccccc23)s1 [GW560459] | 0% | 35% | 6% | 95.6% | 0% | 1% | 0% | 89% | 0% | 6% | 1% | 5% | 15% | 0% | 0% | 4% | 8% | 0% | 0% | 0%
CCn1c(-c2ccoc2)nc2cnccc21 [SB-733887] | 9% | 4% | 0% | 0% | 0% | 0% | 0% | 0% | 18% | 0% | 5% | 4% | 12% | 0% | 0% | 25% | 0% | 0% | 0% | 0%
COc1cc(Nc2nccc(N3CCC(NC(=O)C4COc5ccccc5O4)C3)n2)cc(OC)c1OC (stereo not shown) [GSK1379761] | 3% | 4% | 0% | 24% | 0% | 12% | 0% | 2% | 0% | 20% | 0% | 0% | 17% | 0% | 0% | 17% | 23% | 0% | 53% | 11%
COc1cccc(C2=C(N(C)c3ccccc3)C(=O)NC2=O)c1 [SB-334865] | 0% | 0% | 0% | 5% | 11% | 5% | 0% | 19% | 10% | 0% | 0% | 3% | 0% | 0% | 0% | 13% | 0% | 0% | 0% | 0%
COc1ccc(CNC(=O)NC2CCN(c3ccnc(Nc4ccc(F)cc4)n3)C2)cc1 (stereo not shown) [GSK1379706] | 14% | 28% | 0% | 3% | 15% | 31% | 0% | 20% | 0% | 0% | 0% | 0% | 0% | 0% | 13% | 9% | 0% | 0% | 0% | 0%
COc1cc2ncn(-c3cc(OCc4ccncc4)c(C(N)=O)s3)c2cc1OC [GSK336313] | 25% | 0% | 6% | 0% | 0% | 0% | 0% | 0% | 0% | 24% | 0% | 3% | 0% | 0% | 0% | 43% | 4% | 0% | 0% | 0%
COc1cc(Nc2nccc(N3CCC(NC(=O)C(C)c4ccc(Cl)cc4)C3)n2)cc(OC)c1OC (stereo not shown) [GSK1379757] | 21% | 0% | 2% | 1% | 0% | 0% | 0% | 5% | 0% | 12% | 0% | 0% | 0% | 0% | 1% | 1% | 19% | 0% | 13% | 0%

Reference: publication PMC5540273 (PLoS ONE, 2017)
